# MCF10A rerep = inducers of DNA re-replication in MCF 10A breast cells | 350,000 tested, 2.9% active | MCF 10A DNA re-replication, Hoechst nuclear intensity, 48 h | Potency, µM (titrated, usually from 46.1 µM), inactives show at the top dose activity, positive = re-replication, actives largely listed as activators; also: potency is read from the fitted curve at half-maximal effect; % of control where 0% means no effect; nearly all actives have a fitted effect of over 50% in size
# KB-V1 MDR tox = KB-V1 MDR subline cytotoxicity. KB-V1 MDR cells viability, CellTiter-Glo, 72 h. Potency, µM (highest dose often 46.1 µM), actives largely listed as cytotoxic. 400,000 tested, 3.4% active; also: potency is read from the fitted curve at half-maximal effect; % is scaled to controls: 0 for no effect and ±100 for the full control effect; nearly all actives have a fitted effect of over 60% in size
#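 Cytotoxicity via CellTiter-Glo luminescence after 72 h compound exposure at 37 degrees C. Cells: drug-selected KB-V1 line, DMEM phenol-red free plus 10% FBS. Compounds tested at multiple concentrations; normalized data fitted to concentration-effect curves.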
# KCNH2 WT inh = inhibitors of human wildtype KCNH2 potassium channel. Q12809. U2OS, BacMam KCNH2, thallium flux FluxOr; stronger effect = lower value. activity change, % at 1.84 µM. 340,000 tested, 0.37% active. AID 720551;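 active = maximum activity change below -70%; inconclusive = maximum activity change between -70% and -50%; inactive = maximum activity change above -50%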; also: % is scaled to controls: 0 for no effect and ±100 for the full control effect
# Target sequence (Q12809 whole entry, looked up): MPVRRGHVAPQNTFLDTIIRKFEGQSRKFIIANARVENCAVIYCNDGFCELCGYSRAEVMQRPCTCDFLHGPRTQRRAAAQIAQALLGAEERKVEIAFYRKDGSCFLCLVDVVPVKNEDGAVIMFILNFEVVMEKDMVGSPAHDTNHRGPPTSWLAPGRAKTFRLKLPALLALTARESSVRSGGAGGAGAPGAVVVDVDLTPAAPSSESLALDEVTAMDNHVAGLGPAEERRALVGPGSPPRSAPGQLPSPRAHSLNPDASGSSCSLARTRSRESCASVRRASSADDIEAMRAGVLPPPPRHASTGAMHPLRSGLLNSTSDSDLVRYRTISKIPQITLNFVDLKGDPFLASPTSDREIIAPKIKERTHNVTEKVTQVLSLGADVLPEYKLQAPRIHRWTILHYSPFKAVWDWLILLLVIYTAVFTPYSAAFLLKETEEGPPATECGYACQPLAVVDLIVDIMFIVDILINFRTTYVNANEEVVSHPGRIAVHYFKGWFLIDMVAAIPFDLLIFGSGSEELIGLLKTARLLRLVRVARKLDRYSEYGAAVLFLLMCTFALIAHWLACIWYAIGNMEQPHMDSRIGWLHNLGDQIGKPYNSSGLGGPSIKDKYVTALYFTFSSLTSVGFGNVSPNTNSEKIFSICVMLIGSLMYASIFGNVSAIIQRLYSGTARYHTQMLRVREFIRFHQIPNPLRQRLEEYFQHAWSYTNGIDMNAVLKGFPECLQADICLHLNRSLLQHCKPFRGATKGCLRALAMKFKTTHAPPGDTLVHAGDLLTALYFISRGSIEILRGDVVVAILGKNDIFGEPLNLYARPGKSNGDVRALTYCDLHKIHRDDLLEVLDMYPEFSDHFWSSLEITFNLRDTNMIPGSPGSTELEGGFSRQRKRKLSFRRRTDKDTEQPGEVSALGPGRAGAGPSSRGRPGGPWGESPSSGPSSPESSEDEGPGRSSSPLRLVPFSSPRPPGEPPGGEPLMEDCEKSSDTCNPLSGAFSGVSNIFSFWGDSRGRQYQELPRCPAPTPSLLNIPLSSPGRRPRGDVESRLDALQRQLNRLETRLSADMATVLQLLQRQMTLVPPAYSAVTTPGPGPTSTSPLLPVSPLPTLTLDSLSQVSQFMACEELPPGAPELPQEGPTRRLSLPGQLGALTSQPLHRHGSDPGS
#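 U2OS cells were transduced with wild-type KCNH2 virus (2.03 x 10^8 / mL) for 4 h at room temperature, then cultured overnight at 37 C. Thallium flux was read with FluxOr dye. Rate constants were normalized to DMSO controls.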
# SW480 rerep = DNA re-replication induction in SW480 cells | SW480 DNA re-replication, Hoechst DNA content imaging, 48 h | Potency, µM (highest dose often 46.1 µM), inactives show at the highest dose re-replication activation, most hits filed as activators | 340,000 tested, 1.8% active | AID 624297; also: potency is read from the fitted curve at half-maximal effect; % of control where 0% means no effect; nearly all actives have a fitted effect of over 55% in size
#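 DNA re-replication was detected as more nuclei of elevated Hoechst intensity after 48 hr exposure to compound (23 nL pinned per well of 250 cells).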
# KCNH2 3.1 block = inhibitors of human KCNH2 3.1 potassium channel isoform | activity change, % (tested at about 1.8 µM) | U2OS KCNH2 3.1, thallium flux FluxOr; stronger effect = lower value | 340,000 tested, 0.95% active | AID 720553;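 active = maximum activity change below -70%; inconclusive = maximum activity change from -70% to -50%; inactive = maximum activity change above -50%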;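 also: thallium influx rate constant from kinetic fluorescence after stimulation buffer; % is scaled to controls: 0 for no effect and ±100 for the full control effect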
#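 U2OS cells transduced with KCNH2 3.1 mutant virus (1.77 x 10^8 /mL, 4 h), plated overnight at 37 C, loaded 45 min with FluxOr dye plus Red40 quencher. Thallium flux rate constant from kinetic reads after stimulation buffer, normalised to controls.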
# KB-3-1 tox = KB-3-1 parental cell cytotoxicity. KB-3-1 viability, CellTiter-Glo ATP luminescence, 72 h. Potency, µM (top dose mostly 46.1 µM), actives largely listed as cytotoxic. 400,000 tested, 1.4% active. AID 1347075; also: potency is read from the fitted curve at half-maximal effect; % is scaled to controls: 0 for no effect and ±100 for the full control effect; nearly all actives have a fitted effect of over 60% in size
#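 Cytotoxicity measured as CellTiter-Glo luminescence after 72 h at 37 C. Compound titrations were pinned onto drug-naive KB-3-1 parental adenocarcinoma cells grown in DMEM with 10% FBS, and normalized data fitted to concentration-response curves.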
# Numbers without * were called inactive; i = inactive; ? = inconclusive; . = no result shown; ! = a repeat was not active; [ ] = remark or other dose. This is a sample that favours compounds with a hit; in the whole collection about 7.6% have one here. Unless noted, calls follow the shape of the dose curve; as a rule, active = well fitted curve in the direction sought with a large enough effect; inconclusive = small, poorly fitted or top-dose-only effect, or another doubt; inactive = no such curve, though single readings can be large; an effect the other way counts as inactive or inconclusive.
SMILES,MCF10A rerep,KB-V1 MDR tox,KCNH2 WT inh,SW480 rerep,KCNH2 3.1 block,KB-3-1 tox
Cc1ccc2scc(N3CCCCC3)c(=O)c2c1,.,i,.,.,.,i
CC(N)=Nc1ccc([N+](=O)[O-])cc1,14%,?,-1,0%,0,i
COc1ccc(CNC(=O)c2cc3cc(OC)ccc3oc2=O)cc1,16µM*,?,-1,-8%,-16,15µM*!
CCn1cc(C(=O)NCCc2ccccc2)c(=O)c2cc(S(=O)(=O)N3CCCC3)ccc21,0%,i,-2,3%,?,i
Nc1c(C(=O)c2ccc(F)cc2)oc2ccccc12,7.3µM*,i,-2,16%,-8,?
Cc1cc(Br)ccc1NC(=O)CNC(=O)CN(C)Cc1nc2ccccc2c(=O)[nH]1,18%,i,-12,2%,-99*,i
CCOC(=O)C1=C(C)NC(C)=C(C(=O)OCC)C1c1cccc([N+](=O)[O-])c1,.,?,-6,.,-20,i
CSc1ccccc1NC(=O)COc1ccccc1Cl,15%,i,-4,-11%,1,i
Cc1cccn2c(=O)c3cc(C(=O)NCC4CCCO4)c(=N)n(C4CCCCC4)c3nc12 (stereo unspecified),18µM*,i,-8,18µM*,22,i
CCOc1ccc2nc(NC(=O)c3cccc(-c4cc5ccccc5oc4=O)c3)sc2c1,?,?,14,16µM*,-10,i
Cc1cnc(NS(=O)(=O)c2ccc(N)cc2)nc1-c1ccccc1O,.,i,9,.,-14,i
Cc1cccc(C)c1NC(=O)C(C)Sc1n[nH]c(-c2ccncc2)n1 (stereo unspecified),3%,i,0,-6%,1,i
CCC[C@@H]1O[C@@H]2C[C@@H]3[C@H]4CCC5=CC(=O)C=C[C@@]5(C)[C@H]4[C@H](O)C[C@@]3(C)[C@@]2(C(=O)CO)O1,3%,.,.,-1%,.,.
O=C(NCC1CCCO1)c1cc(-c2ccccc2)nc2ccc(Br)cc12 (stereo unspecified),14%,i,-27,-2%,2,i
O=C(O)c1ccc(/C=N/NC(=O)c2cc3c(ccc4ccccc43)o2)cc1,2%,i,-9,2%,-5,i
Cc1ccc(/C=C(\C#N)c2nc(-c3cc4c(ccc5ccccc54)oc3=O)cs2)cc1,.,?,.,.,.,i
O=C(COc1ccc(Cl)cc1)Nc1ccc(N2CCN(C(=O)c3ccco3)CC2)cc1,?,13µM*,4,14%,-6,?
CCCN(Cc1cc2ccccc2[nH]c1=O)C(=O)c1cccc([N+](=O)[O-])c1,8%,?,27,-4%,15,i
CC(=O)c1nnn(-c2cccc([N+](=O)[O-])c2)c1C,18%,i,-3,-9%,-3,i
Cc1ccc(SCc2nc(-c3ccc(C(=O)NCC(C)c4ccccc4)cc3)oc2C)cc1 (stereo unspecified),.,i,.,.,.,?
CC(=O)Nc1ccc(S(=O)(=O)NNC(=O)c2sc(=S)n(C)c2C)cc1,-3%,i,-3,-30%,-8,?
O=C(NNc1ccccc1[N+](=O)[O-])Nc1ccc(Cl)c(Cl)c1,?,i,-8,-2%,-4,?
O=C1c2ccccc2-c2cccc(NS(=O)(=O)c3ccc(C(F)(F)F)cc3)c21,4%,23µM*,-8,19%,-9,?
COc1ccc(/C=C/C(=O)O)cc1S(=O)(=O)Nc1ccc2c(c1)OCO2,0%,i,4,13%,4,?
CCc1cccc(C)c1NC(=S)NCCc1c(C)[nH]c2ccc(C)cc12,10µM*,?,-16,?,-26,?
SMILES,MCF10A rerep,KB-V1 MDR tox,KCNH2 WT inh,SW480 rerep,KCNH2 3.1 block,KB-3-1 tox
CCN(CC)S(=O)(=O)c1ccc(=O)n(CC(=O)N2Cc3ccccc3CC2C(N)=O)c1 (stereo unspecified),-1%,i,-2,3%,0,i
O=C(CCCN1C(=O)/C(=C/c2cccs2)SC1=S)Nc1cccnc1,-28%,i,0,-46%,27,i
CC1=C(C)/C(=N/OC(=O)c2cccc([N+](=O)[O-])c2)C=CC1=O,8.2µM*,i,-5,8.2µM*,-2,i
O=C(NCc1ccccc1)c1cccc(S(=O)(=O)NCc2ccccc2)c1,-9%,16µM*,-1,-38%,4,i
O=C(NCc1cccc(C(F)(F)F)c1)c1cc(Cl)ccc1Cl,1%,i,.,10µM*,-4,i
CN(C(=O)COC(=O)c1c2c(nc3ccccc13)/C(=C/c1cccc([N+](=O)[O-])c1)CCC2)C1CCS(=O)(=O)C1 (stereo unspecified),?,?,11,-2%,-3,5.8µM*
CCc1noc(C)c1C(=O)N1CC(C)SC1=Nc1ccc(Cl)cc1 (stereo unspecified),8%,16µM*,3,1%,10,i
N#Cc1ccccc1CN1C(=O)NC(Cc2c[nH]c3ccccc23)C1=O (stereo unspecified),-9%,i,21,9%,-22,i
COc1ccccc1NC(=O)c1ccc(-c2ccc(Br)cc2)o1,?,3.3µM*,29,?,?,5.8µM*
Cc1ccccc1C(=O)NCC(=O)NNC(=O)c1cccc(Cl)c1,6%,?,-6,0%,2,i
C=CCOc1ccccc1CN1CCCC(CCC(=O)N(C)CCc2ccccn2)C1 (stereo unspecified),?,i,31,-7%,14,i
CCC(C)Sc1nnc(CSc2nc3nc(C)cc(C)n3n2)o1 (stereo unspecified),6%,?,6,-17%,-9,i
CC(=O)Nc1ccc(S(=O)(=O)N(CCCN2CCOCC2)Cc2cccs2)cc1,1.2µM*,i,20,7%,8,i
COc1ccc(C2CC(c3ccc(OC)c(OC)c3)=NN2C(=O)c2ccccc2)cc1 (stereo unspecified),-5%,i,6,4%,13,i
Cn1nccc1NS(=O)(=O)c1ccc(NC(=O)C(F)(F)F)cc1,5%,i,-1,2.9µM*,-1,i
CCCn1cnc2cc(NCc3cccc(OC)c3)ccc21,-6%,?,23,0%,-74*,i
COc1ccc(OC)c2sc(N3CCc4ccccc4C3)nc12,7%,?,-9,-1%,7,i
COc1ccc(-c2cc(C(=O)N3CCN(c4ncccn4)CC3)c3ccccc3n2)cc1OC,29%,i,16,8.2µM*,-142*,i
CCc1nnc(NC(=O)[C@@H]2CCCN2C(=O)c2cccs2)s1,.,?,.,.,.,i
CCn1cc(CNC(=O)CCSc2nc(-c3ccco3)cc(C(F)(F)F)n2)cn1,?,4.6µM*,1,?,-24,?
CN(c1cccc(NC(=O)CN(c2cccc(Cl)c2)S(=O)(=O)c2ccc(Cl)cc2)c1)S(C)(=O)=O,17%,18µM*,-4,.,-9,?

# Bioassay records deposited in PubChem by National Center for Advancing Translational Sciences (NCATS).
